# Measurements reported in PubChem BioAssay AID701 (PCMD, 2007).
# The whole screen tested about 33,000 compounds, of which about 70 (0.2%) were called active. The list is a sample of the results. Unmarked numbers belong to inactive results. Rule as the data show it: active = inhibition above about 30%; inactive = the rest.
# Target: Coagulation factor XII (Homo sapiens) (UniProt P00748)
# Test: human FXIIa protease inhibitors, primary screen, biochemical, single well (AID 701);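 also: 0% = enzyme with vehicle only and 100% = no enzyme blank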
# Conditions: purified human FXIIa, AMC substrate fluorescence, 2 h; at 10 µM; hits give high values
# Chain of Coagulation factor XII (Homo sapiens) (P00748 20-372 limits assumed): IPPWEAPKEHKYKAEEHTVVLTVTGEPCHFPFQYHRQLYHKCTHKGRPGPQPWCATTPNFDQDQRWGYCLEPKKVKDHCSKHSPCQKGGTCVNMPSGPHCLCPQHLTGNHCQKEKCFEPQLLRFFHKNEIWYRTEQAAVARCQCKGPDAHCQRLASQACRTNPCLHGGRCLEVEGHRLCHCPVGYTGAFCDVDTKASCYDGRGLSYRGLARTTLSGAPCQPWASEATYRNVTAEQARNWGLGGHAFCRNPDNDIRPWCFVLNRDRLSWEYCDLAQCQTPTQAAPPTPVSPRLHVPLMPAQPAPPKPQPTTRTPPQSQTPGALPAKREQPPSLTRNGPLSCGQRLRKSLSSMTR
# Chain of Coagulation factor XII (Homo sapiens) (P00748 373-615 limits assumed): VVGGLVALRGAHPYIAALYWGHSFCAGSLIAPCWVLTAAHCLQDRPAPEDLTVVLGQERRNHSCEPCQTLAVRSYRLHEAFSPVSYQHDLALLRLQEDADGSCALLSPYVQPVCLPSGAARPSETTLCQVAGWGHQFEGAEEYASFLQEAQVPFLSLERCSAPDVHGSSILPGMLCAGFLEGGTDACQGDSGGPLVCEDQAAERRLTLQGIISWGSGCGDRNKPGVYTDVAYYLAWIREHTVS
row,Structure (SMILES),inhibition [%]
1,Cc1nnc(OCC(=O)NCCC2=CCCCC2)c2ccccc12,11.9
2,COC(=O)C(C)n1cnc2c(nnn2-c2cccc(Cl)c2)c1=O (configuration not stated),4.25
3,C=CCNC(=O)C12CC3CC(C1)CC(C(=O)NCC=C)(C3)C2,5.41
4,O=C(CNS(=O)(=O)c1ccc(Br)s1)N1CCN(C(=O)c2ccco2)CC1,5.22
5,O=c1onc(-c2cccs2)n1Cc1ccccc1,2.91
6,CC(=O)C1=C(C)NC(=O)NC1c1cc(Br)ccc1OCC#N (configuration not stated),6
7,CC/C(O)=N\S(=O)(=O)c1ccc(N=NN(C)C)cc1,12.3
8,O=C(c1cccc(N2CCCC2=O)c1)N1CCOCC1,8.03
9,O=C(NCCCN1CCCCC1)c1ccc2c(c1)NC(=O)C(N1CCOCC1)S2 (configuration not stated),2.66
10,COc1ccccc1CNS(=O)(=O)c1ccc(C)cc1,-2.17
11,Nn1c(SCC(=O)NC2CCCC2)nnc1-c1ccccc1F,2.89
12,CC(=O)c1cccc(NC(=O)N2CCCC2C(=O)NCCc2ccccc2)c1 (configuration not stated),6.02
13,CC(=O)c1cccc(NC(=O)C2CCCN2S(=O)(=O)c2cccc3nsnc23)c1 (configuration not stated),-30.9
14,COc1ccc(C(=O)NNC(=O)c2cnccn2)cc1[N+](=O)[O-],6.61
15,CSc1ccccc1NC(=O)c1cc(C2CC2)on1,5.73
16,Cc1cc(C(=O)Nc2c(C)nn(Cc3ccccc3)c2C)on1,3.84
17,Cc1nnc(NCCO)c2ccccc12,-0.65
18,O=C(NC1CCCCC1)c1ccc(CNc2c(N3CCOCC3)c(=O)c2=O)cc1,9.25
19,CCS(=O)(=O)c1ccc2oc(SCC(=O)N3c4ccccc4CC3C)nc2c1 (configuration not stated),11.8
20,CC(NC(=O)C1CCC(CNc2c(N3CCOCC3)c(=O)c2=O)CC1)c1ccccc1 (configuration not stated),4.59
21,Cc1ccc(OC(=O)c2ccccc2C(=O)OCC(F)(F)C(F)F)cc1,5.93

row,Structure (SMILES),inhibition [%]
1,Cc1ccc(CS(=O)(=O)CCC(=O)NC2CC2)cc1,3.34
2,O=C(OCC(=O)N1CCN(C(=O)c2ccco2)CC1)c1ccccc1Cc1ccccc1,3.88
3,CC(C)CCNC(=O)CC1C(=O)N(Cc2ccccc2)C(C)c2nc3ccccc3n21 (configuration not stated),5.26
4,CCCCCOC(=O)c1ccc(N2C(=O)C3C4C=CC(C4)C3C2=O)cc1 (configuration not stated),-10.2
5,O=C(N1CCOCC1)N(Cc1ccccc1)c1ccccn1,1.36
6,COC(=O)c1cc(OC)ccc1-c1ccc(OC)cc1,4.36
7,COCCCNC(=O)CN1CCN(Cc2ccccc2Cl)C1=O,13.3
8,COCCNC(=O)COc1ccc(C)c(C)c1,5.6
9,COC(=O)C1C(=O)NCC1c1ccc(C)cc1 (configuration not stated),4.77
10,COc1ccc(C(=O)Nc2ccc(CN3CCOCC3)cc2)cc1,-0.34
11,COC(=O)c1ccccc1Sc1c(/C=N/OCc2ccc(Cl)cc2)c(C(F)(F)F)nn1C,5.69
12,CCSc1nc(-c2ccc(OC)cc2)cc(-c2ccc(OC)cc2)c1C#N,12.5
13,COC(=O)[C@@H](NC(=O)Nc1cc(Cl)ccc1C)C(C)C,-0.53
14,O=C(OCC#CCSc1nnc(-c2ccncc2)o1)c1sc2ccccc2c1Cl,-11.2
15,O=C(Cc1c(O)c2ccccc2[nH]c1=O)NCc1ccccc1,-1.57
16,Cc1ccc(S(=O)(=O)/N=C(\CN2CCOCC2)N2CCOCC2)cc1,-13.1
17,O=C(NCCCn1ccnc1)Nc1ccc(Cl)cc1Cl,-12
18,Cc1cccc(NC(=O)CSc2nnc(-c3ccco3)o2)c1,7.32
19,CCOc1ccc(N(CC(=O)NC2CCCCCC2)S(=O)(=O)c2c(C)[nH]c(=O)[nH]c2=O)cc1,-0.15
20,CCOc1ccc(NC(=O)c2ccccc2NS(C)(=O)=O)cc1,7.81
21,COC(=O)CSc1nnc(-c2cccnc2)o1,4.99

row,Structure (SMILES),inhibition [%]
1,Cc1cccc(NC(=O)CSc2nc3c(c(=O)[nH]2)CCCC3)c1C,7.72
2,CCc1ccc(CNC(=O)C2CC(=O)N(CCc3ccc(C)cc3)C2)cc1 (configuration not stated),-0.05
3,O=C(O)CCC(=O)N(Cc1cccs1)Cc1cccs1,-0.32
4,Cn1c(SCC(=O)NC2CCCCC2)nnc1-c1cc2ccccc2o1,-0.46
5,CC(=O)c1c(C)n(-c2ccc(N(C)C)cc2)c2ccc(OCC(N)=O)cc12,8.5
6,OC(COc1cccc2ccccc12)CN1CCN(c2ccccn2)CC1 (configuration not stated),9.54
7,CCCn1c(C(Cc2ccccc2)NC(=O)COC)nc2ccccc21 (configuration not stated),7.07
8,Cn1cc(S(=O)(=O)N2CCN(c3ccc(F)cc3)CC2)c(=O)n(C)c1=O,3.88
9,Cc1cc(NC(=O)CS(=O)(=O)c2cn(C)c3ccccc23)no1,3.14
10,Cn1c(=O)[nH]c(=O)c2c1nc(N1CCN(CCO)CC1)n2CCSc1nc2ccccc2s1,0.63
11,CC(C)CNC(=O)CC(c1ccccc1)c1c(O)ccc2ccccc12 (configuration not stated),1.86
12,C#CCN(N(C)c1ncc(C(F)(F)F)cc1Cl)S(=O)(=O)c1ccc2ccccc2c1,3.08
13,COC(=O)c1ccccc1NC(=O)Cc1ccccc1OC,1.04
14,Cc1ccc(S(=O)(=O)N2CCC(C(=O)NCC3CCCO3)CC2)cc1 (configuration not stated),2.9
15,O=C(CCCn1c(SCC(=O)c2ccccc2)nc2ccccc2c1=O)NCC1CCCO1 (configuration not stated),3.06
16,Cc1ccc(NC(=O)CSCC(=O)N2CCOCC2)cc1,2.79
17,Cc1ccc(C)c(N2C(=O)CS/C2=N\NC(=O)c2ccccc2Cl)c1,8.52
18,O=C(CSCc1c(F)cccc1Cl)NCC1CCCO1 (configuration not stated),7.29
19,COc1ccc(C)cc1NC(=O)CCS(=O)(=O)c1cccc2nonc12,-14.7
20,CCCc1noc2c1/C(=N\O)CCC2,8.44
